The text below walks through data of PubChem BioAssay AID1569 (National Center for Advancing Translational Sciences (NCATS), 2009).

Inconclusive results are not listed. Active and inactive are the calls of the source. Calls come from the whole dose curve; as a rule, active = well fitted inhibition curve with a large enough effect; inconclusive = small, poorly fitted or top-dose-only effect, or effect the other way, or another doubt; inactive = no such curve, though single readings can be large or run the other way.
Potency is the fitted concentration of half-maximal effect.

A short description of the assay: Confirmation Concentration-Response Assay for lipid storage modulators.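 For activity change, negative = inhibition: -100% = full block of lipid deposition by 20 µM Triacsin C.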 Note: nearly all actives have a fitted effect of over 80% in size. The conditions noted are these: Drosophila S3 cells, lipid droplet BODIPY/CellTracker ratio, 18-24 h; series mostly up to 46.1 µM; activity change, negative = inhibition: at the top concentration. Put shortly: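 Cells at 5,000/well received compound as a titration plus oleic acid (added as 400 uM solution) and were incubated 18–24 h at 24 °C. BODIPY 493/503 lipid signal and CellTracker Red cell count were read by 488-nm laser-scanning cytometry. Activity was normalised to 20 uM Triacsin C.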
Consider `CCNC(=O)NC1(C(=O)N2CCC(Cc3ccccc3)CC2)CCCCC1`, for which the “activity change, negative = inhibition” value was -11.1% (inactive).
As to `Cc1nn(C)c(C)c1CN(Cc1nc(CCC(C)C)no1)C(C)C`, the Potency is 12.5 µM (active).
In the case of `Cc1cccc(NC(=O)CNC(=O)C23CC4CC(CC(Cl)(C4)C2)C3)n1`, the Potency was 3.15 µM (active).
With `CCOc1ccc(CCNC(=O)COC(=O)c2ccc(S(C)(=O)=O)cc2)cc1OCC`, the “activity change, negative = inhibition” value was -7.33% (inactive).
For `COc1ccc(CCNC(=O)CSc2nnc(CNc3ccc(Cl)cc3)o2)cc1OC`, the “activity change, negative = inhibition” value was 0.667% (inactive).
For the molecule `Cc1cccc(-n2ncc3c2CCCC3NC(=O)Cc2c(C)noc2C)c1C` (stereo unspecified), the Potency was 14.1 µM (active).
On to `CN(CC1CCCO1)S(=O)(=O)c1ccc(C(=O)Nc2ccc(F)cc2)cc1` (stereo unspecified), for which the “activity change, negative = inhibition” value was 20.8% (inactive).
Turning to `COc1ccc(CCCc2nnc(SCC(=O)Nc3nc(C)cs3)n2C)cc1C`, the Potency was 1.41 µM (active).
`Cc1cc(C(=O)NC2CCCc3c2cnn3-c2ccccc2F)nc(C)n1` (stereo unspecified): the Potency was 1.41 µM (active).
With `COc1ccc(CCNC(=O)c2noc(C(C)C)c2[N+](=O)[O-])cc1OC`, the “activity change, negative = inhibition” value is 14.7% (inactive).
Regarding `CCCCCCCCCC[n+]1cccc2c3ccccc3ccc21`, the Potency was 1.77 µM (active).
On to `CCCCc1c(O)nc(SCC(=O)NCCc2ccc(OC)c(OC)c2)[nH]c1=O`, for which the “activity change, negative = inhibition” value is 22% (inactive).
`O=C(NCc1cccnc1)Nc1cc(Cl)cc(Cl)c1`: the “activity change, negative = inhibition” value was 16.6% (inactive).
On to `CCN(CC)S(=O)(=O)c1cc(NC(=O)CNc2cccc(S(=O)(=O)N3CCOCC3)c2)ccc1C`, for which the Potency was 2.81 µM (active).
With `COc1ccc2oc(C(=O)OCC(=O)NCCc3ccc(S(N)(=O)=O)cc3)c(C)c2c1`, the Potency was 4.99 µM (active).
Regarding `CCc1cccc2cc3c(N)c(C(=O)Nc4ccc(S(=O)(=O)N5CCCC5)cc4)sc3nc12`, the Potency is 9.96 µM (active).
In the case of `Cc1cc(C)cc(-n2ncc3c2CCCC3NC(=O)c2csnn2)c1` (stereo unspecified), the Potency is 0.0112 µM (active).
Turning to `COc1ccc(CCNC(=O)c2ccc(N(C)S(=O)(=O)c3ccc(C)cc3)cc2)cc1OC`, the Potency was 14.1 µM (active).
Consider `COc1ccc2c(c1)c1nnc(SCC(=O)N3C(C)CCCC3C)nc1n2C` (stereo unspecified), for which the Potency is 3.53 µM (active).
For `CCC(C)(C)NC(=O)C(c1ccc(OC)cc1)N(CCOC)C(=O)CCC(=O)Nc1nccs1` (stereo unspecified), the Potency was 19.9 µM (active).
On to `COc1ccc(Cl)cc1NC(=O)CN(C)C(=O)CCCc1c[nH]c2ccccc12`, for which the Potency is 22.3 µM (active).
With `COc1ccc(NC(=O)NC2(C(=O)N3CCN(C)CC3)CCCCC2)cc1`, the “activity change, negative = inhibition” value was 22.7% (inactive).
As to `Nc1c(C(=O)Nc2ccc(S(=O)(=O)N3CCCC3)cc2)sc2nc3ccc(OC(F)(F)F)cc3cc12`, the Potency is 8.88 µM (active).
Regarding `COc1ccc(CCNC(=O)CCCOc2cccc(C)c2C)cc1OC`, the “activity change, negative = inhibition” value was -9.33% (inactive).
Consider `Cc1sc2ncnc(NCC3COc4ccccc4O3)c2c1C` (stereo unspecified), for which the Potency was 1.99 µM (active).
Turning to `Cc1ccc(C(NC(=O)C2CCCCC2)c2c(O)ccc3ccccc23)cc1` (stereo unspecified), the Potency was 17.7 µM (active).
On to `CCC(C)N1C(=O)c2ccccc2C1C(=O)NC1CCCCCC1` (stereo unspecified), for which the Potency is 1.99 µM (active).
As to `c1ccc(-c2cnn3c(-c4ccccc4)c(-c4ccccc4)nc3n2)cc1`, the Potency is 3.15 µM (active).
Take `O=C(NC1CCCc2c1cnn2-c1ccc(F)cc1F)c1cnccn1` (stereo unspecified): the Potency is 0.445 µM (active).
As to `COc1ccc(NC(=O)NC2(C(=O)N3CCOCC3)CCCCC2)cc1`, the “activity change, negative = inhibition” value was 25.8% (inactive).
In the case of `OC1(c2cccc(C(F)(F)F)c2)CCN(c2ncnc3c2[nH]c2ccc(F)cc23)CC1`, the Potency was 7.91 µM (active).
Still for that read-out and setting: the value for `COc1c(C)cc(C(=O)C2CCCN(C(=O)c3ccc4[nH]ccc4c3)C2)cc1C` (stereo unspecified) was 17.3 µM (active); that for `Cc1ccc(NC(=O)CNC(=O)CC23CC4CC(CC(C4)C2)C3)c(O)c1` was 2.23 µM (active); that for `CCc1ccc(NC(=O)COc2ccc(/C=C(/C#N)c3nc4ccccc4[nH]3)cc2OC)cc1` was 7.05 µM (active).
Consider `Cn1nc(CC(=O)Nc2ccc(N3CCN(C(=O)OC(C)(C)C)CC3)cc2)c2ccccc2c1=O`, for which the Potency was 1.77 µM (active).
As for `COc1cccc(C(=O)O[C@@H]2[C@H](Cc3ccccc3)NS(=O)(=O)[C@H]3C[C@@H]4C=C[C@]23O4)c1`, the Potency is 11.2 µM (active).
